Results filed as inconclusive are left out. A number with no mark means an inactive call. Active and inactive are the calls of the source. Calls follow the shape of the dose curve; as a rule, active = well fitted cell-killing curve with a large enough effect; inconclusive = small, poorly fitted or top-dose-only effect, or effect the other way; inactive = flat fitted curve, though single readings scatter.

Results on 29 compounds are retold here after PubChem BioAssay (NCATS).

Common to all, as to experiment: Primary qHTS to identify gynecologic anti-cancer compounds using libraries of approved drugs and bioactive compounds (AID 1345084); also: nearly all actives have a fitted effect of over 55% in size
Holding throughout (conditions): Gynecologic cancer cell panel viability, ATPlite luminescence, 48 h; series mostly up to 57.5 µM
In general terms: In qHTS, concentration-response curves come from the screen itself.

One test concerns SKOV3. The method in brief: (§1)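 Cells, 1,000 per well, were allowed to settle for 16 h at 37 C before compound addition. Five concentrations were tested for 48 h, and viability was read by ATPlite luminescence after 15 min at room temperature.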
The subject of the next test is Tov-21-G. The method in brief:
as §1

For the next test, the system named is Tov112D. An outline of the steps: as §1
% is scaled to controls: 0 for no effect and ±100 for the full control effect; potency is read from the fitted curve at half-maximal effect.

`CCc1ccccc1OC[C@@H](O)CN[C@H]1CCCc2ccccc21`: the Potency result with SKOV3, in the test on Tov-21-G and in the test with Tov112D was “inactive” in each case.
As to `COc1cc(C(C)C)c(Oc2cnc(N)nc2N)cc1I`, the Potency result with SKOV3, in the test on Tov-21-G and with Tov112D was “inactive” in each case.
Take `Cc1cc(C)nc(SCC(=O)Nc2ncc(Cc3cccc4ccccc34)s2)n1`: the Potency entry in the test with SKOV3, in the test on Tov-21-G and in the test on Tov112D was “inactive” in each case.
`C/C=C(\C)C(=O)OC1C(C)C2(O)C(C=C(CO)CC3(O)C(=O)C(C)=CC32)C2C(C)(C)C12OC(=O)C(C)C` (configuration not stated): the Potency result in the test with SKOV3, with Tov-21-G and in the test with Tov112D was “inactive” throughout.
For `C/C=C/CCC1Cc2cc(O)c(CCCC)c(O)c2C(=O)O1` (configuration not stated), the Potency result in the test on SKOV3, in the test with Tov-21-G and in the test on Tov112D was “inactive” throughout.
On to `C=C(C)C(=O)O[C@H]1[C@H]2C(=C)C(=O)O[C@@H]2/C=C(\CO)CC/C=C(/C=O)[C@@H]1O`, for which the Potency result in the test on SKOV3, with Tov-21-G and in the test on Tov112D was “inactive” throughout.
On to `O=C1COc2nccc(-c3ccccc3F)c2CN1Cc1cc(C(F)(F)F)cc(C(F)(F)F)c1`, for which the Potency entry with SKOV3, in the test on Tov-21-G and with Tov112D was “inactive” throughout.
As to `O=C(Nc1ccc(Cl)cc1)Nc1cccc(-c2cccc(N3CCCC3)n2)c1`, the Potency entry in the test with SKOV3, in the test with Tov-21-G and in the test on Tov112D was “inactive” in each case.
For `C#CCCCn1cc(-c2cccc3c2N[C@H](C)CC(=O)N3)cn1`, the Potency entry with SKOV3, in the test with Tov-21-G and with Tov112D was “inactive” in each case.
Take `C=C1CCC2C(C)(C(=O)O)CCCC2(C)C1CCC1=CCOC1=O` (configuration not stated): the Potency result in the test with SKOV3, in the test on Tov-21-G and in the test on Tov112D was “inactive” in each case.
On to `O=C(Nc1ccc(Cl)cc1)c1ccccc1NCc1ccncc1`, for which the Potency entry in the test with SKOV3, with Tov-21-G and in the test on Tov112D was “inactive” each time.
On to `CC(=O)OCC(=O)[C@@]12O[C@@H]1C[C@H]1[C@@H]3CC=C4C[C@@H](O)CC[C@]4(C)[C@H]3CC[C@@]12C`, for which the Potency entry with SKOV3, in the test with Tov-21-G and in the test with Tov112D was “inactive” in each case.
Consider `C=C1CC2OC(=O)C(=C)C2C(OC(=O)/C(C)=C\C)CC2(C)OC1=CC2=O` (configuration not stated), for which the Potency with SKOV3 and in the test on Tov-21-G was 11.2 µM (active) each time. In addition, the Potency result in the test with Tov112D was “inactive”.
`CCC(C)C1NC(=O)C(Cc2ccccc2)NC(=O)C(CCCCCC(=O)C(O)CO)NC(=O)C2CCCCN2C1=O` (configuration not stated): the Potency entry in the test on SKOV3, in the test on Tov-21-G and in the test with Tov112D was “inactive” throughout.
For the compound `CC(C)c1c(O)ccc2c1CC[C@H]1C(C)(C)CCC[C@]21C`, the Potency result in the test with SKOV3, with Tov-21-G and in the test with Tov112D was “inactive” each time.
`COC1CCN(C(=O)c2cc(Cc3n[nH]c(=O)c4ccccc34)ccc2F)CC1`: the Potency entry in the test with SKOV3, in the test on Tov-21-G and in the test on Tov112D was “inactive” in each case.
For the compound `CC(C)C(C)C(O)C1CC23CC(=O)C4(O)C(=C2CCC3C1C)C=CC1(O)CC(O)CCC14C` (configuration not stated), the Potency result in the test on SKOV3, in the test on Tov-21-G and in the test with Tov112D was “inactive” each time.
For the compound `Cc1c(C(=O)Nc2ccc(N3CCC(N4CCOCC4)CC3)c(C#N)c2)cnn1-c1ccc(Cl)cc1`, the Potency result with SKOV3, with Tov-21-G and in the test on Tov112D was “inactive” in each case.
With `Cc1cccc(N2CCN(C(=O)c3cc(S(=O)(=O)N(C)C)ccc3N3CCCC3)CC2)c1C`, the Potency entry with SKOV3, with Tov-21-G and in the test with Tov112D was “inactive” in each case.
Regarding `Cc1c(Cl)cccc1S(=O)(=O)Nc1nc(NCCc2ccccc2)nc2c1CN(Cc1ccccc1)CC2`, the Potency entry in the test with SKOV3, in the test on Tov-21-G and in the test on Tov112D was “inactive” each time.
`O=C(NC[C@H]1CN(c2ccc(N3CCOCC3=O)cc2)C(=O)O1)c1ccc(Cl)s1`: the Potency result with SKOV3, in the test on Tov-21-G and in the test on Tov112D was “inactive” in each case.
With `C=C[C@]1(C)C[C@H](O)[C@H]2C(=C)C(=O)O[C@@H]2[C@H]1C(=C)CO`, the Potency result in the test on SKOV3, in the test with Tov-21-G and in the test with Tov112D was “inactive” throughout.
Consider `O=C(O)c1ccc(S(=O)(=O)N(Cc2ccc(OC(F)(F)F)cc2)c2ncc(C(F)(F)F)cc2Cl)cc1`, for which the Potency entry with SKOV3, in the test with Tov-21-G and in the test on Tov112D was “inactive” each time.
For `O=C(Nc1ccc(-n2nc(C(F)(F)F)cc2C(F)(F)F)cc1)c1ccncc1F`, the Potency entry in the test with SKOV3, in the test with Tov-21-G and in the test on Tov112D was “inactive” throughout.
For the compound `CC(C)(Cc1ccccc1)NCC(O)c1ccc(O)c(NS(C)(=O)=O)c1` (configuration not stated), the Potency result in the test on SKOV3, with Tov-21-G and in the test with Tov112D was “inactive” in each case.
Consider `O=C(Nc1ccc(-c2ccc(Cl)c(Cl)c2)cc1)C1=C(O)c2ccccc2S(=O)(=O)N1`, for which the Potency entry in the test with SKOV3, in the test on Tov-21-G and in the test on Tov112D was “inactive” in each case.
With `COC(=O)C[C@H]1[C@]2(C)C3=C(C)[C@H](c4ccoc4)C[C@H]3O[C@@H]2[C@H](O)C2[C@](C)(C(=O)OC)C=CC(=O)[C@@]21C` (some centres not stated), the Potency entry with SKOV3, in the test on Tov-21-G and in the test with Tov112D was “inactive” in each case.
Turning to `CNc1nc(Nc2ccc(C(=O)N3CCOCC3)cc2OC)nc2[nH]cc(Cl)c12`, the Potency entry with SKOV3, in the test on Tov-21-G and in the test on Tov112D was “inactive” in each case.
Consider `CCC(C)(OC(C)=O)C(=O)O[C@H]1[C@H](OC(C)=O)[C@]2(CO)[C@H](O)[C@H](O)[C@]3(C)C(=CCC4[C@@]5(C)CC[C@H](O[C@@H]6O[C@H](C(=O)O)[C@@H](O)[C@H](O[C@@H]7OC[C@H](O)[C@H](O[C@@H]8OC[C@H](O)[C@H](O)[C@H]8O)[C@H]7O)[C@H]6O[C@@H]6O[C@H](CO)[C@@H](O)[C@H](O)[C@H]6O)C(C)(C)C5CC[C@]43C)[C@@H]2CC1(C)C` (some centres not stated), for which the activity change, negative = cytotoxicity in the test on SKOV3 was -31.7% [at 6.55 µM]; in the test on Tov-21-G it was -3.66% [at 6.55 µM]; in the test with Tov112D, -10.5% [at 6.55 µM].
